# Measured values taken from PubChem BioAssay (NCATS).
# Where “and” joins values, the source holds several entries; their conditions need not be identical. Identical values can stand only once. Inconclusive results are not listed. Where a call stands in place of a potency, no number is given. Calls of active or inactive are those of the source. Unless noted, the call rests on the fitted dose curve; in most records, active means well fitted curve in the direction sought with a large enough effect; inconclusive means small, poorly fitted or top-dose-only effect, or another doubt; inactive means no such curve, though single readings can be large; an effect the other way counts as inactive or inconclusive.
# Key:
# [1] = target: DNA repair nuclease/redox regulator APEX1 (Homo sapiens) (UniProt P27695); assay: qHTS Validation Assay for Inhibitors of the Human Apurinic/apyrimidinic Endonuclease 1 (APE1) (AID 1705; further: potency means the concentration at half of the fitted maximal effect)
# Sequence of DNA repair nuclease/redox regulator APEX1 (Homo sapiens) (P27695 whole entry, looked up): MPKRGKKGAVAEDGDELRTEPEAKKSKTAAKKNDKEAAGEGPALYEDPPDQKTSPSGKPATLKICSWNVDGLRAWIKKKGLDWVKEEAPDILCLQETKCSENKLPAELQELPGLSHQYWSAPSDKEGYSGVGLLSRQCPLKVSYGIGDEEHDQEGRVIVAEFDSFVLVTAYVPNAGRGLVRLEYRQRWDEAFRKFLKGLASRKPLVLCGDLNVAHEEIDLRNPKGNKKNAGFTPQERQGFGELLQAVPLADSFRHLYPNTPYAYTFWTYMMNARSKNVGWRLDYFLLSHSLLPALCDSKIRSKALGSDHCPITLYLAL
# Summary of the method: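 Substrate: 50 nM final fluorophore/quencher THF-abasic duplex. Enzyme preincubated with compounds 15 min, RT. Progress derived from fluorescence difference, third minus first kinetic read.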
# [2] = Counterscreen for APE1 Inhibitors: Fluorescent Dye Displacement Validation Assay (AID 1707)
# Summary of the method: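 ThO 250 nM + dsDNA 50 nM (THF abasic site, 5'-TAMRA), Tris-HCl pH7.5/50mM NaCl/2 mM MgCl2/0.01% Tween-20; compounds pin-transferred; ex 480/em 540 nm endpoint. Neutral = no compound; no-DNA ThO wells = negative control.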
# [3] = target: Endonuclease 4 (Escherichia coli (strain K12)) (UniProt P0A6C1); assay: Counterscreen for APE1 Inhibitors: qHTS Validation Assay for Inhibitors of Endonuclease IV (AID 1708); further: potency means the concentration at half of the fitted maximal effect; details: E. coli endonuclease IV, DNA cleavage fluorescence
# Summary of the method: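 2 nM enzyme was preincubated with compounds for 15 min at room temperature in 50 mM Tris-HCl pH 7.5, 50 mM NaCl, 2 mM MgCl2, 1 mM DTT, 0.01% Tween-20. 50 nM THF-abasic TAMRA/BHQ-2 duplex substrate started the reaction.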
# [4] = qHTS for differential inhibitors of proliferation of Plasmodium falciparum line 7G8 (AID 1815);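 further: parasite growth measured after three days of incubation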
# [5] = qHTS for differential inhibitors of proliferation of Plasmodium falciparum line GB4 (AID 1816);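 further: parasite growth measured after 72 h incubation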
# [6] = qHTS for differential inhibitors of proliferation of Plasmodium falciparum line 3D7 (AID 1876);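 further: parasite growth measured after three days of culture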
# [7] = qHTS for differential inhibitors of proliferation of Plasmodium falciparum line D10 (AID 1877);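 further: parasites grown with compound for 72 h before DNA staining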
# [8] = qHTS for differential inhibitors of proliferation of Plasmodium falciparum line Dd2 (AID 1882);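 further: compound exposure of 72 h on infected erythrocytes; nearly all actives have a fitted effect of over 65% in size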
# Summary of the method: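 SYBR Green I DNA fluorescence read-out, ex 485/em 535 nm. Signals were normalized to 0.29 uM artemisinin and DMSO wells, then corrected using vehicle-only plates flanking each stack. Parasite growth ran 72 h in erythrocytes before lysis.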
# [9] = qHTS for differential inhibitors of proliferation of Plasmodium falciparum line HB3 (AID 1886); details: Potency: Plasmodium falciparum HB3 proliferation inhibition;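 further: parasites grown with compound for 72 h before SYBR Green readout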
# [10] = qHTS Assay for Modulators of Human Peripheral Myelin Protein 22 (PMP22) Expression/Activity (AID 1967; active means well fitted curve in the direction sought with a large enough effect in the signal ratio; the % refers to the signal ratio)
# Summary of the method: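 Engineered MSC80 cells, Pmp22-promoter green and EF-alpha red luciferase reporters; 24h compound treatment at 37 °C. Concentration-response fits on green, red and ratio signals, each overlap-corrected, with %Activity normalized to untreated wells.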
# [11] = target: Ferritin light chain (Equus caballus) (UniProt P02791); assay: qHTS Validation Assay for Identification of Novel General Anesthetics (AID 2323)
# Sequence of Ferritin light chain (Equus caballus) (P02791 2-175 limits assumed): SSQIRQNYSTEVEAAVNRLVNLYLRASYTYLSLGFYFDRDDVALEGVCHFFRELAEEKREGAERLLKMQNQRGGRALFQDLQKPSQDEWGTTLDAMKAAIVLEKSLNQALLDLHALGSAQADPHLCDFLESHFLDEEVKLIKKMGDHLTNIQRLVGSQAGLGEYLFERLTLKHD
# Summary of the method: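 Normalized fluorescence response, scaled between free 1-AMA and 1-AMA/apoferritin complex, fitted to a four-parameter Hill equation for concentration-effect values. Binding mix: 10 uM horse-spleen apoferritin, 50% saturated 1-AMA in PBS; read 380/535 nm after 10 min.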
# [12] = Cell Viability - LYMP2-026 (AID 989); further: nearly all actives have a fitted effect of over 50% in size
# Summary of the method: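 Concentration-dependent loss of intracellular ATP in human lymphoblastoid cells after 24 hr at 37 C, quantified by luciferase luminescence. AC50 derived from standard Hill equation.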
# [13] = Cell Viability - LYMP1-002 - Assay at 24 hr (AID 993)
# Summary of the method: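 qHTS, LYMP1-002 lymphoblastoid, 24 h cpd, 37 C, CellTiter-Glo ATP luminescence; AC50 via Hill eq.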
# [14] = Cell Viability - LYMP1-002 - Assay at 40 hr (AID 994); further: nearly all actives have a fitted effect of over 60% in size; further: potency means the concentration at half of the fitted maximal effect
# Summary of the method: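 Viability in the human lymphoblastoid line was measured as intracellular ATP via CellTiter-Glo after 40 hr compound exposure. Tetraoctylammonium bromide served as positive control.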
# [15] = qHTS Assay for Identification of Small Molecule Inducers of Hypoxia Response (AID 2120; active means well fitted curve in the direction sought with a large enough effect in the signal ratio, with a control signal flat, not every such curve was filed as active; the % refers to the signal ratio)
# Summary of the method: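 Induction of beta-lactamase reporter activity was measured in CellSensor HRE-bla ME-180 cells after 17 h compound treatment at 37 degrees C, using CCF4 substrate and the 460nm/530nm emission ratio to derive AC50 values.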
# [16] = target: Alpha-galactosidase A (Homo sapiens) (UniProt P06280); assay: Counterscreen for Glucocerebrosidase Inhibitors: qHTS Assay for Human alpha-Galactosidase at pH 4.5 (AID 992)
# Sequence of Alpha-galactosidase A (Homo sapiens) (P06280 whole entry, looked up): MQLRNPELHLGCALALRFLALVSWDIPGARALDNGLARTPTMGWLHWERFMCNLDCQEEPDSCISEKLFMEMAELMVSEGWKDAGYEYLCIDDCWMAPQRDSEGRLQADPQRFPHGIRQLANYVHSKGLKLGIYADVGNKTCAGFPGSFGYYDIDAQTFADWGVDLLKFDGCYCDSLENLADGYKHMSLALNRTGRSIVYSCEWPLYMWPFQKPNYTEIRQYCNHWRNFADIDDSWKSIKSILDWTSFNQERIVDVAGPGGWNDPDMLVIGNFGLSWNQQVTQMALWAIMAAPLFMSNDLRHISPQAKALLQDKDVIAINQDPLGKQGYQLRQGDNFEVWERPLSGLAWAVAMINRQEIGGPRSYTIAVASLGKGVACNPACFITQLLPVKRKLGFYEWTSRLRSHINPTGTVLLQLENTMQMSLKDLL
# Summary of the method: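 Read-out is 4-methylumbelliferone fluorescence (365 nm excitation, 440 nm emission) after a pH 10 NaOH/glycine stop. Reactions held 2 nM enzyme and 80 uM substrate at pH 4.5 for 20 min at room temperature.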
# [17] = target: alpha-glucosidase (Oryza sativa, rice) (UniProt Q653V4); assay: Counterscreen for Glucocerebrosidase Inhibitors: qHTS Assay for Rice alpha-Glucosidase at pH 5.0 (AID 997)
# Summary of the method: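 Rice alpha-glucosidase (4 nM final) with 400 uM 4-methylumbelliferyl-alpha-D-glucopyranoside in citrate buffer pH 5.0, 20 min at room temperature, stopped at pH 10; fluorescence 365/440 nm, compounds 0.7 nM–77 uM, AC50 from Hill fits.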
# [18] = qHTS Assay for Lipid Storage Modulators (AID 1519; calls by dose curve); details: Drosophila S3 cells, BODIPY lipid droplet/cell ratio, laser cytometry, cells loaded with oleic acid
# Summary of the method: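 Cells seeded at 5,000 per well were treated with compounds over a concentration series and loaded with oleic acid (400 uM, as added). Lipid droplet fluorescence (488 nm excitation, 500-530 nm channel) was read by laser-scanning cytometry and normalized to 20 uM Triacsin C.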
# [19] = measured here: cell count channel max response
# [20] = measured here: lipid channel max response
smiles,measurement,setting,value
CC(=O)OCC1=C(C(=O)O)N2C(=O)[C@@H](NC(=O)CSc3ccncc3)[C@H]2SC1,Potency,[1],8.91 µM (active)
same,outcome,[2],inactive
same,Potency,[3],15.8 µM (active)
same,outcome,[4],inactive
same,outcome,[5],inactive
same,Potency,[6],inactive
same,outcome,[7],inactive
same,outcome,[8],inactive
same,Potency,[9],inactive
same,outcome,[10],inactive
same,outcome,[11],inactive
OC[C@H]1O[C@@H]2O[C@H]3[C@H](O)[C@@H](O)[C@@H](O[C@H]4[C@H](O)[C@@H](O)[C@@H](O[C@H]5[C@H](O)[C@@H](O)[C@@H](O[C@H]6[C@H](O)[C@@H](O)[C@@H](O[C@H]7[C@H](O)[C@@H](O)[C@@H](O[C@H]8[C@H](O)[C@@H](O)[C@@H](O[C@H]1[C@H](O)[C@H]2O)O[C@@H]8CO)O[C@@H]7CO)O[C@@H]6CO)O[C@@H]5CO)O[C@@H]4CO)O[C@@H]3CO,outcome,[12],inactive
same,outcome,[13],inactive
same,Potency,[14],inactive
same,outcome,[15],inactive
C=C[C@H]1CN2CC[C@H]1C[C@@H]2[C@@H](O)c1ccnc2ccc(OC)cc12,outcome,[12],inactive
same,outcome,[13],inactive
same,Potency,[14],inactive
CN=C(N)NCCC[C@H](N)C(=O)O,outcome,[16],inactive
same,outcome,[17],inactive
same,"activity change, negative = inhibition",[18]; at 57.5 µM (top of the series),0.0216% (inactive)
same,max response,[18]; [19],-14.9%
same,max response,[18]; [20],-15.5%
COc1ccc(C(=O)c2ccccc2)c(O)c1,outcome,[12],inactive
same,outcome,[13],inactive
same,Potency,[14],inactive
same,"activity change, negative = inhibition",[18]; at 25.7 µM (top of the series),-0.0822% (inactive)
same,"activity change, negative = inhibition",[18]; at 57.5 µM (top of the series),9.05% (inactive)
same,max response,[18]; [19],-14% and -2.88%
same,max response,[18]; [20],-14.1% and 8.45%
same,outcome,[15],inactive
Oc1c(Cl)cc(Cl)c(Cl)c1Cc1c(O)c(Cl)cc(Cl)c1Cl,Potency,[14],31.6 µM (active)
same,"activity change, negative = inhibition",[18]; at 57.5 µM (top of the series),7.05% (inactive)
same,max response,[18]; [19],18%
same,max response,[18]; [20],27%
CCN(CC)CCNc1ccc(CO)c2sc3ccccc3c(=O)c12,"activity change, negative = inhibition",[18]; at 25.7 µM (top of the series),-5.73% (inactive)
same,"activity change, negative = inhibition",[18]; at 57.5 µM (top of the series),-11.5% (inactive)
same,max response,[18]; [19],-10.2% and 2.62%
same,max response,[18]; [20],-16.8% and -5.8%
NS(=O)(=O)Cc1noc2ccccc12,outcome,[16],inactive
same,outcome,[17],inactive
Oc1ccc(Cl)cc1Cc1cc(Cl)ccc1O,outcome,[13],inactive
CCOc1ccccc1C(N)=O,outcome,[12],inactive
same,outcome,[13],inactive
same,Potency,[14],inactive
same,outcome,[15],inactive
CNCCc1ccccn1,"activity change, negative = inhibition",[18]; at 25.7 µM (top of the series),-0.261% (inactive)
same,"activity change, negative = inhibition",[18]; at 57.5 µM (top of the series),1.62% (inactive)
same,max response,[18]; [19],0.592% and 17.8%
same,max response,[18]; [20],1.76% and 22.8%
C/C=C/c1ccc(O)c(OC)c1,outcome,[12],inactive
same,outcome,[13],inactive
same,Potency,[14],inactive
same,outcome,[15],inactive
O=C(O)CCC(=O)Nc1ccc(S(=O)(=O)Nc2nccs2)cc1,"activity change, negative = inhibition",[18]; at 25.7 µM (top of the series),0.767% (inactive)
same,"activity change, negative = inhibition",[18]; at 57.5 µM (top of the series),7.18% (inactive)
same,max response,[18]; [19],5.61% and 16.3%
same,max response,[18]; [20],3.26% and 28.6%
COc1ccc(C(=O)c2ccccc2O)c(O)c1,"activity change, negative = inhibition",[18]; at 25.7 µM (top of the series),-7.39% (inactive)
same,"activity change, negative = inhibition",[18]; at 57.5 µM (top of the series),4.5% (inactive)
same,max response,[18]; [19],-10.6% and 8.18%
same,max response,[18]; [20],-18.3% and 15.8%
